Screening results from PubChem BioAssay.
SKN-1 block: blocks SKN-1 activity in C. elegans | inhibition, % at 21.8 µM | C. elegans VP596 Pgst-4::GFP/RFP ratio, acrylamide-induced, 24 h | hit rate 0.49% among 360,000 | AID 624304;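 active = interference check ratio from 0.5 to 1.5 plus GFP to RFP signal ratio inhibition reaching or exceeding a fixed threshold, cut at about 30% in these data, passing the limit was not always enough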
NadD inh: NadD (S. aureus) enzyme inhibition. inhibition, % at 20 µM. purified NadD enzyme, colorimetric absorbance read-out. hit rate 0.78% among 360,000; in the data active = inhibition above about 26%
GRIN3A LBD mod: modulates the human NR3A ligand-binding domain; NR3A LBD differential scanning fluorimetry, Tm shift; 0% = protein alone, 100% = glycine-bound protein; Tm shift relative to glycine control, % at 25 µM; hit rate 2.5% among 340,000; AID 1259313;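 active = melting temperature shift of at least 10% of the positive control shift, at one fixed dose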
Vif inh: inhibitors of HIV Vif; inhibition, % at 7.49 µM; HEK293T cells, Vif self-association by quenched fluorescence, imaging, 24 h; hit rate 0.35% among 340,000; in the data active = inhibition above about 50%, passing the limit was not always enough
esBAF inh: SWI/SNF esBAF complex inhibition; reporter increase, % at 12.5 µM; hit rate 2% among 350,000; mouse ES cells, Bmi1-luciferase knock-in reporter, 24 h; 100% = twice the neutral-well signal; in the data active = activation above about 40%;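 also: 0% = median of the plate's neutral control wells and 100% = double that signal; a rise in the Bmi1 reporter signal indicates esBAF inhibition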
SMARCA2 activ: increases SMARCA2 function in MMTV reporter cells. MG213 cells, MMTV-luciferase reporter, dexamethasone, overnight. hit rate 1% among 370,000. activation, % at 9.1 µM; in the data active = activation above about 7.8%;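 also: 0% = vehicle wells and 100% = reference activator wells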
The depositor's hits bear a star. Sampled rows, rich in hits. Any-hit rate of the full collection: about 5.2%.

Results for COc1cc(/C=C2/C(=O)NN(c3ccc(C)c(Cl)c3)C2=O)cc([N+](=O)[O-])c1O ?
SKN-1 block: 0; NadD inh: 7; GRIN3A LBD mod: 4; Vif inh: -3; esBAF inh: -8; SMARCA2 activ: 3

How did c1cncc(-c2nnc(-c3ccco3)o2)c1 do in these assays?
SKN-1 block: 7; NadD inh: -1; GRIN3A LBD mod: -6; Vif inh: 7; esBAF inh: 18; SMARCA2 activ: -3

How did COc1ccc(NC(=O)N(C)C[C@H]2Oc3ccc(NS(=O)(=O)c4ccc(Cl)cc4)cc3CC(=O)N([C@@H](C)CO)C[C@H]2C)cc1 do in these assays?
esBAF inh: 4

How did CCC(C)Sc1ccc(-c2nc3ccc(Cl)cn3c2NCc2ccccc2)cc1 (stereo not given) do in these assays?
SKN-1 block: 14; NadD inh: 6; GRIN3A LBD mod: -10; Vif inh: 4; esBAF inh: 50*; SMARCA2 activ: 3

How did O=C(Nc1ccc2c(c1)[C@@H]1C[C@H](CC(=O)N3CCOCC3)O[C@H](CO)[C@@H]1O2)NC1CCCC1 do in these assays?
esBAF inh: -4

How did CC(=O)c1sc(NC(=O)c2ccccc2C)nc1C do in these assays?
SKN-1 block: 10; NadD inh: 1; GRIN3A LBD mod: -1; Vif inh: -10; esBAF inh: 76*; SMARCA2 activ: -1

How did COc1ccc(/C=N\NS(=O)(=O)c2ccc(Cl)cc2)cc1COc1ccccc1[N+](=O)[O-] do in these assays?
SKN-1 block: -10; NadD inh: 25; GRIN3A LBD mod: 24*; Vif inh: -1; esBAF inh: 6; SMARCA2 activ: 0

What do the screens show for `COc1cccc(NC(=O)N[C@H]2CC[C@@H](CC(=O)NCc3ccncn3)O[C@H]2CO)c1`?
esBAF inh: -2

How did Cc1cccc(C)c1-n1c(C)cc(/C=N/NC(=O)CSc2ncccn2)c1C do in these assays?
SKN-1 block: 11; NadD inh: -6; GRIN3A LBD mod: -2; Vif inh: -7; SMARCA2 activ: 0

How did COc1ccc(NC(=O)Nc2ccc3c(c2)C(=O)N([C@H](C)CO)C[C@H](C)[C@@H](CN(C)S(=O)(=O)c2ccc(F)cc2)OCCCC[C@H](C)O3)cc1 do in these assays?
esBAF inh: 6

What do the screens show for `C[C@H]1CCCCO[C@H](CN(C)C(=O)Nc2ccc3c(c2)OCO3)[C@@H](C)CN([C@@H](C)CO)C(=O)c2cc(NC(=O)Nc3cccc4ccccc34)ccc2O1`?
esBAF inh: 5

Results for COc1ccc([N+](=O)[O-])cc1NC(=O)Nc1cccc(Cl)c1 ?
SKN-1 block: 2; NadD inh: 1; GRIN3A LBD mod: 29*; Vif inh: 8; SMARCA2 activ: -2

Results for Cc1noc(C)c1NC(=O)Nc1ccc2c(c1)C(=O)N([C@@H](C)CO)C[C@@H](C)[C@@H](CN(C)C(=O)CCCN(C)C)OCCCC[C@@H](C)O2 ?
esBAF inh: 5

How did c1ccc(-c2cnc(-c3cccnc3)o2)cc1 do in these assays?
SKN-1 block: 9; NadD inh: -2; GRIN3A LBD mod: 0; Vif inh: -3; esBAF inh: 19; SMARCA2 activ: 1

How did Cc1cccc(/C=C/C(=O)c2cc(Br)ccc(=O)c2O)c1 do in these assays?
SKN-1 block: -1; NadD inh: 30; GRIN3A LBD mod: -1; Vif inh: 1; esBAF inh: 2; SMARCA2 activ: -3

How did Nc1nonc1-n1nnc(C(=O)N/N=C/c2ccc3c(c2)OCO3)c1CSc1ccccc1 do in these assays?
SKN-1 block: -16; NadD inh: -1; GRIN3A LBD mod: 39*; Vif inh: 3; esBAF inh: 4; SMARCA2 activ: 0

What do the screens show for `O=C(Nc1ccc(Cl)c(Cl)c1)Nc1nccs1`?
SKN-1 block: 7; NadD inh: -5; GRIN3A LBD mod: 37*; Vif inh: -9; esBAF inh: 22; SMARCA2 activ: -5

Results for O=C(CSc1nnc(CCCN2C(=O)c3cccc4cccc(c34)C2=O)n1-c1ccccc1)NCCCO ?
SKN-1 block: 3; NadD inh: 3; GRIN3A LBD mod: 13*; Vif inh: -1; SMARCA2 activ: -1

How did CC(C)NC(=O)N(C)C[C@H]1Oc2ccc(NC(=O)Nc3cccc4ccccc34)cc2C(=O)N([C@@H](C)CO)C[C@H]1C do in these assays?
esBAF inh: -2

Results for C[C@H]1COC2=C1C(=O)C(=O)c1c2ccc2c1CCCC2(C)C ?
SKN-1 block: -4; NadD inh: 11; GRIN3A LBD mod: -10; Vif inh: 7; esBAF inh: 29

How did Cc1cc(C)c(C)c(S(=O)(=O)N2CCC(C(=O)Nc3ccc(S(=O)(=O)N4CCOCC4)cc3)CC2)c1C do in these assays?
SKN-1 block: 0; NadD inh: 14; GRIN3A LBD mod: 19*; Vif inh: -3; esBAF inh: -1; SMARCA2 activ: -3

What do the screens show for `N/C(=N\C(=S)Nc1ccccc1)c1ccccc1`?
SKN-1 block: 6; NadD inh: -1; GRIN3A LBD mod: 2; Vif inh: -2; esBAF inh: 82*; SMARCA2 activ: 4

Results for COc1ccc(/C=N\NC(=O)c2ccccc2[N+](=O)[O-])cc1COc1c(F)c(F)c(F)c(F)c1F ?
SKN-1 block: 7; NadD inh: 0; GRIN3A LBD mod: 10*; SMARCA2 activ: -1

How did C/C(=N/NC(=O)c1cc(-c2cccc([N+](=O)[O-])c2)n[nH]1)c1cccc(O)c1 do in these assays?
SKN-1 block: 10; NadD inh: 6; GRIN3A LBD mod: 10*; Vif inh: 5; SMARCA2 activ: -4

What do the screens show for `Cc1noc(C)c1NC(=O)Nc1ccc2c(c1)CC(=O)N([C@@H](C)CO)C[C@@H](C)[C@H](CN(C)Cc1ccc3c(c1)OCO3)O2`?
esBAF inh: 0

Results for C[C@H]1CN([C@@H](C)CO)S(=O)(=O)c2ccc(C#CC3CC3)cc2O[C@H]1CN(C)S(C)(=O)=O ?
esBAF inh: 5

What do the screens show for `CCOc1ccc(CCNC(=O)c2ccc3c(=O)[nH]c4c(C(=O)NC(C)C)sc(=S)n4c3c2)cc1`?
SKN-1 block: 4; NadD inh: 30; GRIN3A LBD mod: -1; Vif inh: -8; esBAF inh: 1; SMARCA2 activ: -2

Results for Cc1ccc(/C=C2\SC(N3CCN(C(c4ccccc4)c4ccccc4)CC3)=NC2=O)o1 ?
SKN-1 block: 7; NadD inh: 59*; GRIN3A LBD mod: 7; Vif inh: -2; SMARCA2 activ: 0

Results for O=C(Nc1cccc(Cl)c1)c1ccc(NC2=NC3CS(=O)(=O)CC3S2)cc1 (stereo not given) ?
SKN-1 block: 3; NadD inh: 2; GRIN3A LBD mod: -3; Vif inh: 11; esBAF inh: -2; SMARCA2 activ: 1

What do the screens show for `O=C(Nc1cccc(-c2cn3ccccc3n2)c1)c1cccc(Cl)c1`?
SKN-1 block: 20; NadD inh: 1; GRIN3A LBD mod: 16*; Vif inh: 7; SMARCA2 activ: 1
